# Most compounds without a hit are left out; they make up all but 4.5% or so of the library.
# ssDAF-12 act – activates DAF-12 receptor from parasite S. stercoralis | HEK293 ssDAF-12/GRIP1 lit1-tk-luc reporter, luminescence; % of 3 µM dafachronic acid response | activation, % at 6.8 µM | actives 1% (n = 370,000);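 active = activation above the mean over all tested compounds plus 3 SD, cut at about 0.9% in these data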;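 also: 0% = DMSO-only wells and 100% = 3 µM delta7-dafachronic acid wells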
# DAX1 inh-1 – blocks DAX1 repression of SF-1 activated StAR promoter; HEK293T StAR-luciferase reporter, SF-1/DAX-1 repression relief; inhibition, % at 6.8 µM; actives 1.1% (n = 370,000);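 active = inhibition above the mean over all tested compounds plus 3 SD, cut at about 3.6% in these data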;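 also: 0% = DAX-1 cells with DMSO and 100% = cells lacking DAX-1 with DMSO; higher inhibition means more luminescence from relief of DAX-1 repression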
# hgDAF-12 ag – hgDAF-12 agonism, primary luciferase screen | HEK293 GAL4-hgDAF12 UAS-luciferase reporter, agonist luminescence; normalized to butyrate control | activation, % at 6.8 µM | actives 1.8% (n = 370,000);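 active = activation above a cutoff set at the mean of all screened compounds plus 3 SD, cut at about 10% in these data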;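 also: 0% = DMSO wells and 100% = sodium butyrate wells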
# FXN GAA850 act – activators of GAA850 frataxin (FXN) promoter | HEK293 lucGAA850 FXN promoter luciferase reporter, 24 h; percent of 10 µM SAHA response | activation, % at 6 µM | actives 0.56% (n = 360,000) | AID 540364;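 active = activation above the average of all compounds screened plus 3 SD, cutoff fixed separately per campaign, cut at about 7.5% in these data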;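 also: 0% = DMSO wells and 100% = 10 µM SAHA wells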
# hcDAF-12 act – H. contortus DAF-12 activation, primary screen; actives 1.4% (n = 370,000); HEK293 hcDAF-12 lit1-tk-luc reporter, luminescence; 0% DMSO, 100% Δ7-dafachronic acid; AID 652067; activation, % at 6.8 µM;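 active = activation above the mean of all tested compounds plus 3 SD, cut at about 5.5% in these data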;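 also: 100% = response to 3 µM Δ7-dafachronic acid high control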
# DAX1 inh-2 – NR0B1 (DAX1) inhibition | P51843 | HEK293 Gal4-DAX1 luciferase reporter, luminescence | inhibition, % at 6.75 µM | actives 0.99% (n = 340,000);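 active = inhibition above the mean over all tested compounds plus 3 SD, cut at about 4.2% in these data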;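 also: 0% = DAX1-transfected cells with DMSO and 100% = empty-vector control cells with DMSO; inhibition shows as a rise in luminescence from relieved DAX1 repression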
# DAX1 inh confirm – NR0B1 (human) inhibition, confirmation | shares compounds with DAX1 inh-1 | HEK293T StAR-promoter luciferase reporter, SF-1/DAX-1 repression | inhibition, % at 6.8 µM | actives 87% (n = 2,400);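 active = inhibition above the average of every tested compound plus 3 SD, cut at about 3.8% in these data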;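 also: 0% = DAX-1 cells with DMSO and 100% = no DAX-1 control cells with DMSO; active compounds raise luminescence by relieving repression of the StAR reporter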
# Target sequence (P51843 whole entry, looked up): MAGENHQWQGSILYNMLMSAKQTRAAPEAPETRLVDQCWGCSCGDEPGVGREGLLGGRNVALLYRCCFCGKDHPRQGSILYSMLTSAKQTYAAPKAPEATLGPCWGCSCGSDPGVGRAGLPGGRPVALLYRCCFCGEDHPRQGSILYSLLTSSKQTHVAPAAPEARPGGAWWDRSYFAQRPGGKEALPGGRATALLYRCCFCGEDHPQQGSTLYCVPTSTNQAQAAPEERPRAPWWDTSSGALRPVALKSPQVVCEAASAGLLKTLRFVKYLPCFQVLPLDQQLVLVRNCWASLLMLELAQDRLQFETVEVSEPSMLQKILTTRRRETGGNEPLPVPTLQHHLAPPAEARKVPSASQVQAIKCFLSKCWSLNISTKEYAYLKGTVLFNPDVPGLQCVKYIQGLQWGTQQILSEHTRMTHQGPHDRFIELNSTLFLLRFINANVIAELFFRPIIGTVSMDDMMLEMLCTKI
# SF1 AF2mut Luc – counter-screen for DAX1 inhibitors: nonselective inhibitors with SF-1 AF2 mutant. shares compounds with DAX1 inh-1. HEK293 StAR-luciferase, luminescence. inhibition, % at 6.8 µM. actives 78% (n = 2,400);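 active = inhibition above the mean of all tested compounds plus 3 SD, cut at about 3% in these data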;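 also: 0% = DAX-1 transfected cells with DMSO and 100% = cells without DAX-1 with DMSO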
# Numbers without * were called inactive; . = not tested or not shown.
SMILES,ssDAF-12 act,DAX1 inh-1,hgDAF-12 ag,FXN GAA850 act,hcDAF-12 act,DAX1 inh-2,DAX1 inh confirm,SF1 AF2mut Luc
CC(=O)c1ccc(NC(=O)c2cnn3ccccc23)cc1,-0.6,5.8*,4.8,-3.1,4.3,-2.8,5.3*,2.0
O=C(Nc1ccc(Br)c(C(F)(F)F)c1)[C@@H]1CC=C[C@@H]2CCN(CC3CC3)C(=O)[C@@H]21,-1.7,.,-0.9,.,-1.7,.,.,.
Cc1ccc(NC(=O)c2sccc2C)nc1,0.9,9.7*,10.8*,1.4,4.7,2.1,9.2*,7.2*
CNC(=O)c1c[nH]c2ccc(S(=O)(=O)Nc3cccc(SC)c3)cc2c1=O,-1.3,0.3,4.5,-0.9,1.5,-0.5,.,.
CN(Cc1ccccc1)C(=O)Cn1nnc(-c2ccccc2)c1COc1ccccc1,-1.0,-2.3,-4.5,2.7,-1.1,.,.,.
Cc1ccc(NC(=O)c2ccc(OCC3CCCO3)cc2)nc1 (stereo unspecified),0.0,8.3*,11.6*,3.3,3.5,0.3,6.7*,3.3*
O=C(c1ccc2c(Cl)c3c(nc2c1)CCCC3)N1CCC(N2CCCCC2)CC1,-0.9,9.0*,8.7,3.3,-0.7,1.1,7.0*,6.1*
Cc1ncc(N=Nc2ccccc2)c(-c2ccccc2)n1,-1.5,-0.5,-4.0,-0.4,0.2,0.3,.,.
N#Cc1c(SCC(=O)Nc2ccc(Cl)cc2Cl)sc2c(O)cc(=O)[nH]c12,-0.8,0.2,-1.8,0.4,1.9,1.4,.,.
COC(=O)CSc1nnc(NC(=O)c2ccc3c(c2)OCO3)s1,-0.2,4.7*,7.1,3.7,3.2,0.1,8.7*,3.5*
COc1ccc(Cn2c3ccc(OC)cc3c3nc4ccccc4nc32)cc1,-2.0,-0.3,-1.1,3.8,-0.9,-0.9,.,.
O=C(c1cc([N+](=O)[O-])ccc1N1CCOCC1)N1CCN(c2ccccc2)CC1,0.5,13.8*,-3.7,-2.2,0.9,1.2,17.4*,-5.6
CCC[C@H]1[C@H](N)CC[C@@]23CCCN2C(=O)CCC[C@@H]13,-0.7,.,-2.8,.,-2.2,.,.,.
CSc1ccc(/C=C/C(=O)NC(=O)c2ccccc2O)cc1,-0.3,4.9*,12.9*,5.1,4.4,1.0,8.8*,5.8*
O=C(NCCn1ccc2ccccc21)c1ccc2c(c1)OCO2,0.0,4.8*,7.5,2.5,4.2,3.2,12.7*,7.9*
CN1CCN(c2nc(-c3cccnc3)nc3ccccc23)CC1,-0.7,-0.7,3.4,3.3,-2.9,1.5,.,.
O=C(N/N=C/c1cc(Br)c(O)c(Br)c1)c1cc2c(ccc3ccccc32)o1,-0.5,5.2*,3.7,0.6,-0.9,-0.8,2.9,0.7
Nc1c(C(=O)Nc2ccc3c(c2)OCCO3)nnn1Cc1cccc(Br)c1,-1.1,9.3*,2.9,2.0,3.2,3.9,9.0*,5.9*
Cc1ccccc1NC(=O)n1ncc2cc(Cl)ccc21,-0.9,-0.1,0.2,1.4,-1.6,-0.8,.,.
COC(=O)C1CCC(=O)N1C(c1ccc(OC)cc1)c1cc(OC)c(OC)c(OC)c1 (stereo unspecified),-1.1,6.2*,-4.5,-2.1,-0.2,1.0,19.5*,-6.9
N#Cc1ccccc1N1CCN(C(=O)C2CCN(c3ncnc4c3sc3cccc(F)c34)CC2)CC1,-2.2,-4.5,-8.7,.,-5.1,.,.,.
C=CCOC(=O)N[C@H](c1cccc(OC)c1)[C@H](C)/C=C/CC(=O)OC,-0.8,0.1,-1.0,.,-3.5,.,.,.
CC(=O)NC1C(OCc2ccccc2)OC2COC(C)(C)OC2C1O (stereo unspecified),-1.6,-0.4,-3.0,3.2,-0.1,1.0,.,.
O=C(CN1C(=O)NC2(CCCCCC2)C1=O)N1CCN(c2ccccc2)CC1,-1.4,0.8,-0.3,1.6,0.3,-0.2,.,.
COc1ccc(S[C@]2(C(=O)N(C)C)CC(=O)N[C@@H]2c2ccc(OC)cc2)cc1,-0.7,-0.2,0.5,.,-1.1,.,.,.

# From PubChem BioAssay
